DT40 TDP1 CPT: growth inhibition of DT40 Tdp1-/-;hTDP1 cells with camptothecin (screen for TDP1 inhibitors) | chicken DT40 Tdp1-/-;hTDP1 cells + 20 nM CPT, ATP luminescence, 48 h | Potency, µM (series often up to 46.2 µM), actives largely listed as inhibitors | 420,000 compounds, 12% hits; note: nearly all actives have a fitted effect of over 55% in size
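Cell growth measured by CellTiter-Glo luminescence after a minimum 48 h, 37 C compound exposure with 20 nM CPT in Tdp1-knockout DT40 cells stably expressing hTDP1, seeded 400/well; qHTS titration format.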
HT1080 IDH1KD tx: kills HT-1080 cells with IDH1 knockdown; HT-1080 IDH1 knockdown viability, ATP luminescence, 48 h; Potency, µM (doses to about 46.1 µM), usual class: cytotoxic; 360,000 compounds, 2% hits
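Luminescent ATP read-out (CellTiter-Glo, 10 min at room temperature) after 48 h compound exposure at 37 °C gave viability of IDH1-knockdown HT-1080 cells. Activity was normalised to DMSO and cell-free wells, then fitted as concentration-response curves.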
IL-1B inflam inh: inflammasome signaling inhibition, IL-1 beta readout; THP-1 LPS/ATP IL-1B secretion, AlphaLISA, 16 h; active compounds read low; AID 743279; activity change, % at 57.5 µM; 360,000 compounds, 4.7% hits; in the data active = activity change below about -50%; inconclusive = mostly about -30% to -49%
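Secreted IL-1B measured by AlphaLISA bead assay after 16 h compound exposure of THP-1 cells; compounds (final up to 57.5 uM) added 1 h before LPS (250 ng/mL) and ATP (1.25 mM) stimulation; lower signal means less secretion.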
HT1080-NT tox: kills 2HG-producing HT-1080-NT fibrosarcoma cells; Potency, µM (series often up to 46.1 µM), most hits filed as cytotoxic; 360,000 compounds, 1.6% hits; HT-1080-NT fibrosarcoma viability, CellTiter-Glo ATP luminescence, 48 h; AID 686970;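 note: NT is the 2HG producing partner of a matched IDH1 knockdown line; nearly all actives have a fitted effect of over 55% in size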
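Fibrosarcoma NT cells, 750 per well in 5% FBS RPMI, were exposed to compound for 48 hours. Viability: CellTiter-Glo luminescence.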
TDP1 cell noCPT: qHTS for Inhibitors of human tyrosyl-DNA phosphodiesterase 1 (TDP1): qHTS in cells in absence of CPT; Potency, µM (titrated, usually from 46.2 µM), usual class: inhibitors; 420,000 compounds, 15% hits; DT40 Tdp1-/- hTDP1 cells, no CPT, ATP luminescence, 48 h; AID 686978, 2013; note: nearly all actives have a fitted effect of over 55% in size
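Chicken DT40 Tdp1-/- cells complemented with human TDP1, screened without camptothecin (DMSO vehicle only), 400 cells/well. Compounds pin-transferred, cells incubated at 37 °C for at least 48 hr. Growth read as ATP-dependent luminescence (CellTiter-Glo, 30 min at RT).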
Each line names hits and unclear results; the compound was inactive in the other large screens; ! = not active in a repeat. Hits are enriched below; roughly 19% of the tested compounds scored in any of these assays. Unless noted, calls come from the whole dose curve; as a rule, active = well fitted curve in the direction sought with a large enough effect; inconclusive = small, poorly fitted or top-dose-only effect, or another doubt; inactive = no such curve, though single readings can be large; an effect the other way counts as inactive or inconclusive.

COc1ccc(-n2c(=O)c(-c3cc(F)cc(F)c3)nc3cnc(N4CCNCC4)nc32)cc1	DT40 TDP1 CPT 15µM, TDP1 cell noCPT 21µM (no result: HT1080 IDH1KD tx, IL-1B inflam inh, HT1080-NT tox)
Cc1noc(C)c1COC(=O)c1cc(C)n(-c2ccccc2)c1C	DT40 TDP1 CPT inconclusive, IL-1B inflam inh inconclusive, TDP1 cell noCPT 21µM
CCC1(CC)Cc2ccccc2-c2nc(NCCO)[nH]c(=O)c21	HT1080 IDH1KD tx inconclusive
CCOc1ccc2nc(SCC(=O)NC(=O)NCc3ccco3)sc2c1	DT40 TDP1 CPT inconclusive, TDP1 cell noCPT 26µM
COc1ccc(C(=O)C2C(=O)C(=O)N(Cc3ccco3)C2c2cccs2)cc1 (centres undefined)	none (no result: HT1080 IDH1KD tx, IL-1B inflam inh, HT1080-NT tox)
CN(C)c1ccc(-c2ccnc3c2CC(C)(C(=O)Nc2ccc(F)c(Cl)c2)O3)cc1 (centres undefined)	DT40 TDP1 CPT inconclusive, TDP1 cell noCPT inconclusive
Cc1ccc(S(=O)(=O)N(C)CCCN(C)c2nc(-c3cccs3)nc3ccccc23)cc1	DT40 TDP1 CPT 15.8µM, TDP1 cell noCPT 11.2µM (no result: IL-1B inflam inh)
COc1cc(O)c(C(CCN2CCCCC2)c2cc(OC)c(OC)c(OC)c2)c(OC)c1 (centres undefined)	DT40 TDP1 CPT inconclusive
Cc1ccc(Oc2cc(NC(=O)CCCn3nc([N+](=O)[O-])c(Cl)c3C)cc([N+](=O)[O-])c2)cc1	DT40 TDP1 CPT 20.6µM, TDP1 cell noCPT 23.1µM
COc1ccc(C(=O)Nc2c(N)nc(SCC(=O)NCC3CCCO3)[nH]c2=O)cc1 (centres undefined)	none
O=C(NCc1cccs1)C(=O)NCC(c1ccco1)N1CCN(c2ccccc2F)CC1 (centres undefined)	DT40 TDP1 CPT 23µM, TDP1 cell noCPT inconclusive
O=C(Nc1ccc(S(=O)(=O)N2CCCC2)cc1)c1ccc(CN2CCc3ccccc3C2)cc1	DT40 TDP1 CPT 8.2µM, HT1080 IDH1KD tx inconclusive, TDP1 cell noCPT 4.1µM
C=CCn1c(Cc2cccc3ccccc23)n[nH]c1=S	DT40 TDP1 CPT 20.6µM, TDP1 cell noCPT inconclusive
O=C(COC(=O)CNS(=O)(=O)c1ccc(Cl)cc1)NC1CCCCC1	TDP1 cell noCPT inconclusive
COc1ccc(C(C(=O)NC2CCCCC2)N(Cc2ccco2)C(=O)c2snc(C(N)=O)c2N)cc1 (centres undefined)	DT40 TDP1 CPT inconclusive, IL-1B inflam inh -68, TDP1 cell noCPT inconclusive
Cc1ccc(S(=O)(=O)NCCC(=O)Nc2ccc(C)cc2C(=O)c2ccccc2)cc1	DT40 TDP1 CPT inconclusive, TDP1 cell noCPT 21µM
Cc1cc(C(=O)COc2ccc3ccc(=O)oc3c2)c(C)n1C	IL-1B inflam inh inconclusive, TDP1 cell noCPT inconclusive
C[C@]12CCC(=O)C=C1CCC1C2C(O)C[C@]2(C)C1CC[C@]2(O)C(=O)CO (some centres undefined)	none (no result: HT1080 IDH1KD tx, IL-1B inflam inh, HT1080-NT tox)
CCOc1ccc(-c2ccc(SCC(=O)Nc3nnc(CC)s3)nn2)cc1	none
CC1(C)CC(n2c(NCCO)nc3c(c2=O)C2(CCCC2)Cc2ccccc2-3)CCO1 (centres undefined)	DT40 TDP1 CPT inconclusive, IL-1B inflam inh -66.4, HT1080-NT tox inconclusive, TDP1 cell noCPT inconclusive
CCCCCN(C(=O)CCC(=O)OCc1cccc(C)c1)c1c(N)n(CCCC)c(=O)[nH]c1=O	DT40 TDP1 CPT 21µM, TDP1 cell noCPT inconclusive
S=C(Nc1ccc(Cl)cc1)Nc1cccc2cnccc12	DT40 TDP1 CPT inconclusive, IL-1B inflam inh inconclusive, TDP1 cell noCPT 23.1µM
Cc1nnc(NC(=O)CSc2nccn2Cc2ccc(F)cc2)s1	DT40 TDP1 CPT inconclusive, TDP1 cell noCPT inconclusive
CCCCN(C(=O)c1cc2c(s1)CCCCC2)c1c(N)n(CC(C)C)c(=O)[nH]c1=O	none
NCCCC[C@H]1CN=C(N)N1CCCCC1CCCCC1	DT40 TDP1 CPT inconclusive, IL-1B inflam inh -64, TDP1 cell noCPT inconclusive
CN(CC(=O)Nc1ccc(F)c(F)c1F)C(=O)c1cc(S(=O)(=O)N(C)C)ccc1N1CCCC1	none
CC(=O)c1cc(C)ccc1OC(=O)CN1C(=O)c2ccccc2C1=O	none
O=[N+]([O-])c1ccc(/C=C2\C=Cc3ccccc32)cc1	DT40 TDP1 CPT 8.9µM, TDP1 cell noCPT inconclusive (no result: HT1080 IDH1KD tx, IL-1B inflam inh, HT1080-NT tox)
O=C(O)CSc1ncnc2sc(-c3ccccc3)cc12	none
Cn1c(=O)c2c(nc(OC3CCCCCC3)n2C)n(C)c1=O	DT40 TDP1 CPT inconclusive, TDP1 cell noCPT inconclusive
COC(=O)CN1C(=O)C(O)(CC(=O)c2ccc(C)cc2)c2ccccc21 (centres undefined)	none
CCCN1CCN(C(=O)c2cc3c(s2)-c2ccccc2OC3)CC1	DT40 TDP1 CPT inconclusive
COC(=O)c1sccc1NC(=S)N1CCC(C(N)=O)CC1	none
CCOc1cc(C=O)cc(Br)c1OCC(N)=O	DT40 TDP1 CPT 5.8µM, TDP1 cell noCPT 5.2µM
O=C(c1ccc2c(c1)OCCO2)C1CCN(C(=O)c2ccc(F)c(F)c2)CC1	DT40 TDP1 CPT inconclusive, HT1080 IDH1KD tx inconclusive, TDP1 cell noCPT 16µM
COc1ccc(C(=O)/C=C/c2ccc(OC)c(O)c2)c(F)c1	DT40 TDP1 CPT inconclusive, HT1080 IDH1KD tx inconclusive, IL-1B inflam inh -104, TDP1 cell noCPT 16µM
S=C(Nc1cccnc1)Nc1cccc2cnccc12	none
Cc1cccc2cc(CN(Cc3ccco3)C(c3nnnn3CCc3ccccc3)C(C)C)c(=O)[nH]c12 (centres undefined)	DT40 TDP1 CPT inconclusive, TDP1 cell noCPT 15µM
Cc1cccc(N2C(=O)c3cccc4c(N)ccc(c34)C2=O)c1	DT40 TDP1 CPT inconclusive, IL-1B inflam inh -58
CC1CN(S(=O)(=O)c2cccc(C(=O)OCCOc3ccccc3)c2)CC(C)O1 (centres undefined)	DT40 TDP1 CPT 21µM, TDP1 cell noCPT inconclusive
COC(=O)C(NC(=O)CNS(=O)(=O)c1ccc(Br)cc1)c1ccccc1 (centres undefined)	DT40 TDP1 CPT inconclusive, TDP1 cell noCPT inconclusive
COc1ccccc1-c1nnc(C2CCN(C(=O)c3ccc(C)cc3)CC2)o1	TDP1 cell noCPT inconclusive (no result: HT1080 IDH1KD tx, IL-1B inflam inh, HT1080-NT tox)
COc1ccccc1NS(=O)(=O)c1ccc(C(=O)NCc2ccncc2)cc1	none
Cc1cccc(OCC(=O)N/N=C\c2cccn2C)c1C	TDP1 cell noCPT inconclusive
C[C@@H]1CN([C@@H](C)CO)S(=O)(=O)c2ccc(-c3ccccc3)cc2O[C@@H]1CN(C)Cc1ccccc1C(=O)O	TDP1 cell noCPT inconclusive
Cc1cc(-c2ccccc2)cc(=O)[nH]1	none
Cc1cc2ncc(-c3cccs3)nc2cc1C	TDP1 cell noCPT inconclusive
COc1cc(C(=O)Nc2nnc(CC(C)(C)C)s2)cc(OC)c1OC	DT40 TDP1 CPT 13µM, TDP1 cell noCPT inconclusive (no result: HT1080 IDH1KD tx, IL-1B inflam inh, HT1080-NT tox)
